Laboratory results from PubChem BioAssay AID1347416 (National Center for Advancing Translational Sciences (NCATS), 2020).
About 1,600 (39%) of roughly 4,100 compounds were called active. Not shown: some 25% with an inconclusive outcome. Calls follow the shape of the dose curve; as a rule, active = well fitted inhibition curve with a large enough effect; inconclusive = small, poorly fitted or top-dose-only effect; inactive = no such curve, though single readings can be large or run the other way. Some of the results follow.

Assay: qHTS Validation assay for Inhibitors of Plasmodium falciparum Dd2 growth in vitro; also: nearly all actives have a fitted effect of over 70% in size
Details: P. falciparum Dd2 in RBCs, SYBR Green growth, 72 h; series mostly up to 28.7 µM
Procedure, shortened: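 P. falciparum Dd2-infected red blood cells (2.5% hematocrit, 0.3% parasitemia) grown 72 h at 37 °C under 5% O2 with compounds in a titration, 29 uM to 0.5 nM final. Growth read as SYBR Green-1 fluorescence after ~16 h lysis; artesunate 300 nM as positive control.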
Potency is read from the fitted curve at half-maximal effect.

Structure (SMILES) | Potency
COc1ccc2cc1Nc1ccc(cc1)C[C@H](NCc1cccc(C(=O)O)c1)C(=O)N(C)[C@H](C(=O)Nc1ccccc1OCc1ccccc1)C2 | 4.73 µM (active)
CCCC(c1nnnn1CCC(C)C)N1CCC(C(N)=O)CC1 (stereo not given) | inactive
O=c1[nH]c(C2CCN(S(=O)(=O)c3ccc4c(c3)OCCO4)CC2)nc2c1nnn2Cc1ccc(F)cc1 | 8.41 µM (active)
N#Cc1ccc(C23CC4CC(CC(C4)C2)C3)[nH]c1=O | inactive
COc1ccc(-c2noc(-c3cccn3CC(=O)Nc3ccccc3)n2)cc1F | 2.37 µM (active)
COC(=O)[C@H](Cc1ccc(OC)cc1)NC(=O)[C@H]1CN(C(=O)c2ccc(N(C)C)cc2)CCN1C(=O)C1CCCCC1 | 0.668 µM (active)
Nc1nonc1-n1nnc(C(=O)N/N=C/c2ccc(Cl)cc2)c1-c1ccc2c(c1)OCO2 | 0.376 µM (active)
O=C(Nc1ccccc1C(F)(F)F)c1cc(-c2ccccc2O)on1 | 2.99 µM (active)
Cc1noc(-c2cn(C3CCN(C(=O)c4ccc(C)s4)C3)nn2)n1 (stereo not given) | inactive
COC(=O)c1c(C(=O)OC)c(-c2ccc(C)cc2)n2c1CS(=O)(=O)C2 | inactive
COC[C@@H]1CN(C(=O)c2cc3ccccc3[nH]2)C[C@H]1c1ccncc1 | inactive
Cc1ccc(Cn2nnc(C(=O)Nc3ccc(F)c(F)c3)c2N)cc1 | inactive
CCOC(=O)c1nnn(-c2nonc2N)c1-c1ccc(Br)cc1 | 2.66 µM (active)
O=[S+]([O-])(NCC1CN(Cc2ccc(O)cc2)CC12CN(c1ccccc1)C2)c1ccccc1 (stereo not given) | 6.68 µM (active)
O=C(Nc1ccccc1)c1cc2c(-c3ccccc3)nn(-c3ccccc3)c2s1 | 3.35 µM (active)
CCOC(=O)c1nnn(-c2nonc2N)c1-c1ccc(C)cc1 | 5.31 µM (active)
CCC(=O)C1=C(c2cccc([N+](=O)[O-])c2)N(C(=O)CC)n2c(nnc2C2CCCCC2)S1 | 1.88 µM (active)
O=C(c1cccs1)N1CCC(n2cc(-c3nc(-c4ccccc4)no3)nn2)CC1 | inactive
Cc1ccc2c(CC(=O)Nc3ccccc3C(F)(F)F)coc2c1C | inactive
CN(c1ccccc1)c1cc(=O)c2ccnc(-c3ccncc3)c2o1 | inactive

Structure (SMILES) | Potency
CCCCC(=O)NC(c1ccccc1OC)c1ccc2cccnc2c1O (stereo not given) | 5.31 µM (active)
COc1cccc(C(NC(C)=O)c2ccc3cccnc3c2O)c1 (stereo not given) | 4.22 µM (active)
CCN1CCN(Cc2ccc(NC(=O)c3ccc(C)c(NC(=O)C(=O)c4c[nH]c5ccccc45)c3)cc2C(F)(F)F)CC1 | 1.5 µM (active)
Cc1ccc(C(=O)NCCc2noc(C3CC3)n2)cc1C | inactive
C=C[C@]1(C)C[C@@H](OC(=O)CSC(C)(C)CNC(=O)[C@H](N)C(C)C)[C@]2(C)[C@H](C)CC[C@]3(CCC(=O)[C@H]32)[C@@H](C)[C@@H]1O | 8.41 µM (active)
COc1ccc(CN2CC[C@H](c3nnc(-c4ccccc4F)o3)C2)cc1 | inactive
CCc1cc2c(Sc3nc4ccccc4s3)ncnc2s1 | 1.5 µM (active)
COc1cccc(-c2noc(CCCc3nc(-c4cccnn4)no3)n2)c1 | inactive
CCn1nc(C)cc1C(=O)N1Cc2cnn(Cc3ccc(F)cc3)c2C1 | inactive
CCCOc1cccc(C(=O)Nc2ccc(-c3cc4ccccc4oc3=O)c(C)c2)c1 | inactive
CCOC(=O)c1nnn(-c2nonc2N)c1-c1ccc(OC)cc1 | 5.31 µM (active)
O=C(Nc1ncccc1O)c1ccc(NS(=O)(=O)c2ccc3[nH]c(=O)[nH]c3c2)cc1 | 0.422 µM (active)
CCOC(=O)Cn1c2c(c(=N)c3c1CCC3)CCC2 | inactive
CCCN1CCN(CCCNC(=O)c2ccc3c(c2)sc2nc(-c4ccc(OC)cc4)cn23)CC1 | 4.73 µM (active)
CN(C1CCCCC1)S(=O)(=O)c1ccc2c(c1)c(=O)c(C(=O)N1CCN(c3ccccc3F)CC1)cn2C | inactive
CCc1nc(NCc2cn[nH]c2-c2ccc(Cl)cc2)c2cnn(C)c2n1 | inactive
COC[C@@H]1CN(Cc2cc(OC)cc(OC)c2)C[C@H]1C(=O)N(C)C | inactive
Cc1occc1C(=O)N1CCN(C(c2ccccc2)c2ccccc2)CC1 | 10.6 µM (active)
O=C(Nc1ccc(Nc2ccncc2)cc1)c1ccc(Nc2ccnc3ccc([N+](=O)[O-])cc23)cc1[N+](=O)[O-] | 1.33 µM (active)
Cc1nn2c(c1-c1ccccc1Oc1ccccc1)N(Cc1ccccc1O)CCC2 | 4.85 µM (active)

Structure (SMILES) | Potency
Cc1cccc(Oc2nc(-c3ccncc3)nc3ccccc23)c1 | 7.5 µM (active)
COc1cccc(CN2CCCC(N3CCN(c4cccc(C(F)(F)F)c4)CC3)C2)c1O (stereo not given) | 0.842 µM (active)
COc1ccc(-n2nc(C)c([C@@H]3C=C[C@@H](NCc4cccc(Cl)c4)C3)c2C)cc1 | 1.37 µM (active)
Cc1ccc(NC(=O)Cn2ccnc2)cc1C | inactive
CCCCCCc1cc2cc(-c3nnc(-c4ccc(C)cc4)o3)c(=O)oc2cc1O | inactive
CCc1noc(-c2ccn3c(CNC(=O)Cc4ccccc4OC)nnc3c2)n1 | inactive
CC1(C)Cc2ccccc2C2=NNC(=O)C2=N1 | 3.35 µM (active)
CC(C)(C)c1ccc(C(=O)N2CCC3(C2)NC(=O)N(Cc2ccc(Cl)cc2)C3=O)cc1 (stereo not given) | inactive
O=S(=O)(c1ccc(F)cc1)N1CCN(C(=S)NCC2CCCO2)CC1 (stereo not given) | 6.68 µM (active)
N=c1ccn(Cc2c(Cl)cccc2Cl)cc1 | inactive
COc1cnc(-c2ccccn2)nc1Oc1ccc(C(C)(C)C)cc1 | inactive
Cc1cc(Nc2sc(C(=O)c3ccc(F)cc3)c(N)c2C(=O)Nc2ccc(F)cc2)ccc1Cl | 0.75 µM (active)
CCOC(=O)c1nnn(-c2nonc2N)c1-c1ccc(Cl)cc1 | 5.31 µM (active)
CCCNC(=O)N1CC(Oc2cccc(-c3nc(-c4ccccc4)no3)c2)C1 | 13.3 µM (active)
Cc1cc(C[C@@H]2COC[C@@H]2NC(=O)CCc2ccc(=O)[nH]n2)on1 | inactive
CCc1ccccc1CN1CCC(CO)(CN2CCCC2)CC1 | inactive
O=C(CCS(=O)(=O)c1cc(Br)cc2c1N(C(=O)C1CC1)CC2)Nc1ccc(C(F)(F)F)cc1 | 1.33 µM (active)
CCN1C(=O)c2cccc3c(S(=O)(=O)Nc4ccccc4)ccc1c23 | inactive
Cc1nc(-c2cccc(Cl)c2)n(CC(=O)Nc2ccc(C(F)(F)F)cc2)c(=O)c1CCO | 13.3 µM (active)
Cc1noc(C)c1S(=O)(=O)N1CCc2nc3cc(-c4ccccc4)[nH]n3c(=O)c2C1 | inactive
